Values joined by “and” are separate entries in the source; they are usually repeats but may differ in a detail not shown here. Equal values may be shown once. About 79,000 compounds went through this panel and 15% of them were active in at least one assay; those are over-represented in the sample as a whole. Active and inactive are the calls of the source. Rule as the data show it: active = growth inhibition above about 70%; inactive = the rest.
Assays:
[1] = NCI Yeast Anticancer Drug Screen. Data for the rad50 strain (AID 155);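 also: 0% = growth of vehicle-only cultures of the same strain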; settings: S. cerevisiae rad50 strain growth inhibition; at 50.0 µM; active compounds read high
Summary of the method: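 Compounds were tested on a yeast strain with an engineered DNA damage repair alteration; the reported value is growth inhibition normalised to vehicle treatment.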

[2] = NCI Yeast Anticancer Drug Screen. Data for the mec2-1 strain (AID 157); settings: S. cerevisiae mec2-1 strain, at 50.0 µM, active compounds read high
Summary of the method: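 Yeast mec2-1 mutant treated with compound. Readout: growth inhibition vs vehicle controls.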

[3] = NCI Yeast Anticancer Drug Screen. Data for the sgs1 mgt1 strain (AID 161);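 also: 0% = growth of cultures given vehicle only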; settings: S. cerevisiae sgs1 mgt1 strain, at 50.0 µM, active compounds read high
Summary of the method: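 Inhibition of yeast growth, normalised to vehicle-treated controls, is reported for a strain bearing genetic alterations in DNA damage repair.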

[4] = NCI Yeast Anticancer Drug Screen. Data for the cln2 rad14 strain (AID 165);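 also: 0% = growth equal to vehicle treated cultures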; settings: S. cerevisiae cln2 rad14 strain, at 50.0 µM, active compounds read high
Summary of the method: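 cln2 rad14 yeast strain; compound exposure; growth inhibition read vs vehicle controls.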

[5] = NCI Yeast Anticancer Drug Screen. Data for the bub3 strain (AID 167); settings: S. cerevisiae bub3 mutant strain, at 50.0 µM, active compounds read high
Summary of the method: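 Growth of a checkpoint-deficient yeast mutant is measured after compound exposure. Values represent inhibition relative to vehicle.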

[6] = NCI Yeast Anticancer Drug Screen. Data for the mlh1 rad18 strain (AID 175); settings: S. cerevisiae mlh1 rad18 strain growth inhibition; at 50.0 µM; active compounds read high
Summary of the method: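 Yeast w/ defined DNA-repair lesions; compound exposure; growth vs vehicle controls → % inhibition.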

Measured: growth inhibition

O=C(O)c1cc(Cc2ccc(O)c(C(=O)O)c2)ccc1O
inactive: [1] -24.2% and -8.25% | [2] 3.15% and -18.5% | [3] -18.3% and 8.2% | [4] -0.5% and -39.9% | [5] -13.4% and 33.9% | [6] -23.9% and -10.8%

N#CC(C#N)=Cc1ccc(Cl)cc1
inactive: [1] 13.6% and 9.25% | [2] -2.05% and -21.4% | [3] 8.5% and 19.9% | [4] 3.45% and -9.95% | [5] -8.1% and 0.15% | [6] 20.7% and 20.1%

C[CH2][Sn]1([CH2]C)[O]OC(c2ccccc2)[O]1 (stereo not given)
inactive: [1] 6.25% | [2] 2.75% | [3] 18.7% | [4] -3.65% | [5] 14.1% | [6] 20.3%

CCCCN=C=S
inactive: [1] 45.7% | [2] -11.7% | [3] 21.8% | [4] 5.15% | [5] -3.8% | [6] 19%

CNN
inactive: [1] 19.6% | [2] -4.8% | [3] 34.1% | [4] 3.3% | [5] -1.8% | [6] 40.1%

CCN(CC)C(=S)SC1C(=O)NC(=O)NC1=O
inactive: [1] 23.3% | [2] -15.4% | [3] 20.1% | [4] 20.6% | [5] 1.9% | [6] 16.1%

O=C1NC(=O)C2(CCc3ccc(N(CCCl)CCCl)cc32)N1 (stereo not given)
inactive: [1] 14.1% | [2] -19.5% | [3] -4.75% | [4] 11.9% | [5] -16.6% | [6] 11.1%

CN1C(=O)C(C)(C2=CCCCC2)C(=O)NC1=S (stereo not given)
inactive: [1] 1.55% | [2] 1.65% | [3] 11.8% | [4] -17.4% | [5] -1.9% | [6] 11.9%

CN(C)c1ccc(C=Cc2ccc([N+](=O)[O-])cc2)cc1.[C-]#[O+].[C-]#[O+].[C-]#[O+].[Cr]
inactive: [1] -16.1% | [2] -5.1% | [3] -11.6% | [4] 24.8% | [5] -7.35% | [6] -10.1%

COc1cc(C(N)Cc2ccccc2)ccc1O (stereo not given)
inactive: [1] -9.85% | [2] 1% | [3] -1.25% | [4] -33.1% | [5] 26.6% | [6] 4.6%

OC[CH2][Hg][I]
active: [1] 99.8% | [2] 99.8% | [3] 99.8% | [4] 99.8% | [5] 99.8% | [6] 99.8%

NC(=O)c1ccc(NN=O)nc1
inactive: [1] -10.4% | [2] 0.9% | [3] 1.1% | [4] -9.85% | [5] -2.85% | [6] -2.5%

CCOP(=O)(OCC)/C(C#N)=C/c1ccc(C#N)cc1
inactive: [1] 30.6% | [2] 15.8% | [3] 10.8% | [4] 12.3% | [5] 14.7% | [6] 55.2%

COc1ccc2c3c1O[C@]1(C)C34CCN(C)C(C2)C42C=C[C@@]1(OC)c1c(O)ccc(O)c12
inactive: [1] 6.55% | [2] -13.2% | [3] -12.8% | [4] 7.9% | [5] -10.6% | [6] -0.9%

Nc1ccccc1Nc1ccccc1C(=O)[O-].Nc1ccccc1Nc1ccccc1C(=O)[O-].[Zn+2]
inactive: [1] -19.2% | [2] -7% | [3] -15.2% | [4] 10.2% | [5] -29.4% | [6] -7.55%

CCOC(OC1=C(C#N)CCCC1)C(CC)[Se]c1ccccc1 (stereo not given)
inactive: [1] 62.6% | [2] 21.3% | [3] 50.8% | [4] 52% | [5] 44.1% | [6] 57.8%

C=CC12CN(C)C3C4COC(CC41)C1(C(=O)Nc4ccccc41)C32 (stereo not given)
inactive: [1] 1.25% and -22.5% | [2] -3.3% and -18.6% | [3] -7.35% | [4] -13.5% | [5] -11.6% | [6] 29.2% and -19.2%

CC1=NCCN=C(C)C1[N+](=O)[O-]
inactive: [1] 6.7% | [2] 10.9% | [3] 39.2% | [4] 0.55% | [5] 2.65% | [6] 24.3%

FC(F)(F)C1(F)N(Cc2ccccc2)C1(F)C(F)(F)F (stereo not given)
inactive: [1] 9.1% | [2] -7.5% | [3] -10.3% | [4] -6.65% | [5] 7% | [6] -9.95%

NCCCP(c1ccccc1)c1ccccc1
inactive: [1] 0.3% | [2] 0.4% | [3] -5.65% | [4] 8.7% | [5] -1.7% | [6] 10.6%

COc1cccc(N2C(=O)C3C(C2=O)C2(Cl)C(Cl)=C(Cl)C3(Cl)C2(Cl)Cl)c1 (stereo not given)
inactive: [1] 58.4% | [2] 45.2% | [3] 53.5% | [4] 10.1% | [5] 19.4% | [6] 49.8%

OC(c1ccccc1)C1CCCCN1 (stereo not given)
inactive: [1] -7.95% | [2] -7.2% | [3] 9.8% | [4] -12.3% | [5] 11.2% | [6] -17.6%

Nc1ccc([As](O)O)c(C(=O)O)c1
inactive: [1] -15.1% | [2] -24.1% | [3] -27.9% | [4] -2.35% | [5] -26.3% | [6] -35.6%

C[C@]12CC[C@H]3[C@@H](CCC4=CC(=O)CC[C@@]43C)[C@@H]1CC[C@@H]2OC(=O)c1cccc2c(=O)c3ccccc3[nH]c12
active: [2] 73% | [3] 82.1% | [5] 71.2%
inactive: [1] 30.6% | [4] 34.2% | [6] 4.1%

CC(=O)OC1(C#N)CC2OC1C1NC21 (stereo not given)
inactive: [1] 5.7% | [2] -8.8% | [3] 18.4% | [4] 8.8% | [5] -14.7% | [6] -13%

COc1ccc([N+](=O)[O-])cc1CNCCCl
inactive: [1] -2.75% | [2] 24.6% | [3] 36.5% | [4] -14.8% | [5] 20.1% | [6] 19.4%

CC(C)CC(NC=O)C(=O)NC(Cc1ccccc1)NC(=O)CNC(=O)C(C)NC(=O)C(N)Cc1ccc(O)cc1 (stereo not given)
inactive: [1] -17.3% | [2] -9.9% | [3] -0.9% | [4] 15.4% | [5] -5.15% | [6] -6.45%

CC(C)N1CC(COc2cccc3ccccc23)OP1(=O)N(CCCl)CCCl (stereo not given)
active: [1] 97% | [2] 98.7% | [4] 98.3% | [5] 98.4% | [6] 98.4%
inactive: [3] 52%

CC(=O)CC(C)=O.[Cl][Sb]1([Cl])[CH2]CC[CH2]1
inactive: [1] -22.4% | [2] -11.8% | [3] -17.1% | [4] -0.75% | [5] 1.25% | [6] 5.55%

NC(Cc1ccccc1)c1nccs1 (stereo not given)
inactive: [1] -8.95% | [2] -26.6% | [3] -7.65% | [4] 11.2% | [5] -30.1% | [6] -2.6%

O=C1CCN2CCCC1C2 (stereo not given)
inactive: [1] -18.9% | [2] -21.3% | [3] -18.8% | [4] -4.15% | [5] -16.6% | [6] -43.8%

CNC(P(=O)([O-])[O-])P(=O)([O-])[O-].N.N.[Pt+2]
inactive: [1] -0.2% | [2] -16.3% | [3] -47.2% | [4] -17.1% | [5] -8.65% | [6] -15.7%

c1ccc([As]2[As](c3ccccc3)[As](c3ccccc3)[As]2c2ccccc2)cc1 (stereo not given)
active: [1] 99.5% | [2] 99.8% | [3] 99.8% | [4] 98.1% | [5] 99.2% | [6] 99.5%

Cc1c([N+](=O)[O-])cc(C(C)(C)C)c(O)c1[N+](=O)[O-]
inactive: [1] 60.6% | [2] 63.1% | [4] 43.5% | [5] 27.1%
active: [3] 72.2% | [6] 70.6%

C=C1CC/C=C(/C)C(=O)C(OC(C)=O)C2C1CC2(C)C (stereo not given)
active: [1] 78% | [2] 83.6% | [3] 81.2% | [4] 70.7% | [5] 86.2% | [6] 81.4%

CCN(CCCl)c1cc(C(N)=O)c([N+](=O)[O-])cc1[N+](=O)[O-]
inactive: [1] -1.25% | [2] -8.7% | [3] 9% | [4] 3.8% | [5] 5.25% | [6] -19.6%

CCOP(=O)(OCC)C(F)(F)CC1CCCCC1
inactive: [1] -17.1% | [2] -25.6% | [3] -19.4% | [4] -59% | [5] 26.2% | [6] -9.85%

CN(C)CCNC(=O)c1cc(COC(=O)N(CCCl)CCCl)ccc1[N+](=O)[O-]
inactive: [1] 38.2% | [2] 36.9% | [3] 56.1% | [4] 28.1% | [5] 35.8% | [6] 56.8%

CN(C)c1ccc(-c2ccc(N(C)C)cc2)cc1
inactive: [1] -10.6% | [2] 7.3% | [3] 5.45% | [4] 17.6% | [5] 3.2% | [6] -2.6%

[CH3][Sn]([CH3])([Cl])[S]CCN
inactive: [1] 29.6% | [2] 32.5% | [3] -5.55% | [4] 1.25% | [5] -15.4% | [6] 18.6%

From PubChem BioAssay (NCI)
